PubChem BioAssay (NCATS)
Records with an inconclusive call do not appear. Activity calls are given as the source filed them. Calls follow the shape of the dose curve; as a rule, active = well fitted inhibition curve with a large enough effect; inconclusive = small, poorly fitted or top-dose-only effect; inactive = no such curve, though single readings can be large or run the other way.

experiment: BET inhibitor-based combinations targeting novel dependencies in MECOM-rearranged (r) AML: OCI-AML3 cell line (AID 2202232); conditions: CellTiter-Glo luminescence, 48 h; Potency: OCI-AML3 viability; series mostly up to 46 µM; also: nearly all actives have a fitted effect of over 35% in size
From the text: Ecotropic viral insertion site 1 (EVI1) is located on chromosome 3q26.2 as part of the MECOM (MDS and EVI1 complex) locus. Under normal hematopoiesis, EVI1 is a regulator of hematopoietic stem cell maintenance and self-renewal and EVI1 levels decrease as the cells differentiate. In approximately 5-10% of de novo acute myeloid leukemia (AML) EVI1 is aberrantly expressed, including Chromosomal inv(3)(q21;q26.2) or t(3;3)(q21;q26.2) alterations (MECOM-r) that account for about 50% of AML with EVI1 overexpression 31. AMLs with high levels of EVI1 have a poor prognosis and an overall survival time averaging between 10-14 months. EVI1 overexpression confers resistance in leukemia cells, highlighting the need to develop new targeted therapies for EVI1 overexpressing AMLs.
Here, we performed an unbiased chemical drug screening by evaluating the single agent activity of a collection of 2,480 oncology-focused, approved and investigational drugs (NCATS Mechanism Interrogation Plates, MIPE v5.0) against a panel of seven AML cell lines. These included four MECOM-r cell-lines (AML-191, AML-194, UCSD-AML1 and HNT-34) and three non-MECOM-r AMLs (MV4-11, OCI-AML3 and SET-2). Exploiting the mechanistic redundancy built in the library, we identified target-level sensitivities in MECOM-r AML cells and relative activity as compared to other AML subtypes.
A collection of 2480 mechanistically annotated dugs (MIPE v5.0) was used to screen four 3q26.2 rearranged AML cell lines and three non-3q26.2 rearranged AML cell lines. This library purposely exploits redundancy by including multiple inhibitors of key onco-targets, while simultaneously encompassing mechanistic diversity, targeting more than 800 distinct mechanisms of action. Briefly, cells were seeded in 5 uL of growth media using a Multidrop Combi dispenser into 1536 well white polystyrene tissue culture treated plates (Corning) at a density of 500cells/well. For each cell-line, for each of the 2480 drugs in MIPE v5.0 library, an 11-point dose curve was generated via a 1536 pin-tool. Plates were incubated for 48 hr at standard incubator conditions, covered by a stainless steel gasketed lid to prevent evaporation. Cell viability was determined by luminescence based, Cell Titer Glo assay (Promega). In detail, 3 uL of Cell Titer Glo were added to each well and plates were incubated at room temperature for 15 min with a stainless-steel lid in place. Luminescence readings were taken using a Viewlux (PerkinElmer) with a 2 s exposure time per plate. Compound dose-response curves were normalized to DMSO and empty well controls on each plate. Quantitative drug activity data from dose-response curves was determined utilizing area Under the Curve (AUC) and Z-transformed AUC (Z-AUC, a mean-centering transformation applied to each individual cell-line screened).
Potency is read from the fitted curve at half-maximal effect.

SMILES | Potency
CN(CCOc1ccc(NS(C)(=O)=O)cc1)CCc1ccc(NS(C)(=O)=O)cc1 | inactive
CCC[C@H](N[C@@H](C)C(=O)N1[C@@H]2CCCC[C@H]2C[C@H]1C(=O)O)C(=O)OCC | inactive
CC1(C)NC(=O)N(c2ccc([N+](=O)[O-])c(C(F)(F)F)c2)C1=O | inactive
O=C(NCc1cccc(O)c1)Nc1nc(-c2ccncc2)cs1 | 14.8 µM (active)
N#Cc1ccc(C2CCCc3cncn32)cc1 (stereo not given) | inactive
CCCCOC(=O)NS(=O)(=O)c1sc(CC(C)C)cc1-c1ccc(Cn2ccnc2)cc1 | inactive
Cc1ccc(S(=O)(=O)Nc2nc3ccccc3nc2Nc2ccc3nsnc3c2)cc1 | inactive
COc1ccc(CNc2nc(N(CCO)CCO)nc3c2ncn3C(C)C)cc1 | 8.33 µM (active)
Cc1ccccc1-n1c(Cn2nc(-c3cccc(O)c3)c3c(N)ncnc32)nc2cccc(C)c2c1=O | 1.86 µM (active)
Nc1nc(OCc2cc(Br)cs2)c2[nH]cnc2n1 | 9.34 µM (active)
Cc1c(NC(=O)c2cc3c(s2)CCCC3)cccc1-c1cn(C)c(=O)c(Nc2ccc(C3C(=O)N(C)CCN3C)cc2)n1 (stereo not given) | 16.6 µM (active)
COc1ccc(Nc2nccc(NCCO)n2)cc1 | 23.5 µM (active)
CC(C)(C)COc1ccc(-n2cc(C(=O)O)cn2)cc1C#N | 10.5 µM (active)
O=C(/C=C/C=C/c1ccc2c(c1)OCO2)N1CCCCC1 | 18.6 µM (active)
NC(N)=NC(=O)c1nc(Cl)c(N)nc1N | 9.59 µM (active)
COc1ccc(Cl)c(Nc2ncnc3cc(OCC4CCN(C)CC4)c(OC)cc23)c1 | 29.5 µM (active)
Cc1nc(N)sc1-c1ccnc(Nc2ccc(N3CCOCC3)cc2)n1 | 11.8 µM (active)
c1cc(CN2CCCNCCNCCCNCC2)ccc1CN1CCCNCCNCCCNCC1 | inactive
Cc1ccc(C(C)(O)c2nc3ccccc3s2)c(C)c1 (stereo not given) | inactive
Nc1ccc(/C=C/C(=O)NCc2cc3cc(-c4ccc(C(=O)N5CCC(F)(F)CC5)cc4)cc(-c4ccc(F)cc4)c3o2)cn1 | 0.525 µM (active)

SMILES | Potency
Fc1ccc2[nH]ccc2c1-c1nc(N2CCOCC2)c2sc(CN3CCN(CC4CC4)CC3)cc2n1 | 11.8 µM (active)
CN1C(=O)N[C@@H](Cc2c[nH]c3c(Cl)cccc23)C1=O | inactive
CC1COC2(CCN(c3nc(=O)c4cc(C(F)(F)F)cc([N+](=O)[O-])c4s3)CC2)O1 (stereo not given) | inactive
O=C(O)c1ccc2c(c1)nc(Nc1cccc(Cl)c1)c1ccncc12 | 8.33 µM (active)
CC(C)[C@H](O)C(=O)N[C@@H](C)C(=O)N[C@@H]1C(=O)N(C)CCc2ccccc21 | inactive
NS(=O)(=O)c1cccc2c1C(=O)c1cccc(O)c1C2=O | 1.66 µM (active)
O=C(Nc1ccc(F)c(C(F)(F)F)c1)Nc1nnc(-c2ccncc2)s1 | inactive
CC(Oc1ccc(O)cc1)(P(=O)(O)O)P(=O)(O)O | inactive
CC[N+](CC)(CC)CCOc1cccc(OCC[N+](CC)(CC)CC)c1OCC[N+](CC)(CC)CC | inactive
CC(C)COCC(CN(Cc1ccccc1)c1ccccc1)N1CCCC1 (stereo not given) | 18.6 µM (active)
Cc1[nH]c(=O)c(C#N)cc1-c1ccc2nccn2c1 | inactive
CCCCCCOC(=O)NC(=N)c1ccc(NCc2nc3cc(C(=O)N(CCC(=O)OCC)c4ccccn4)ccc3n2C)cc1 | 8.33 µM (active)
Cn1c(=O)n(-c2ccc(C(C)(C)C#N)cc2)c2c3cc(-c4cnc5ccccc5c4)ccc3ncc21 | 0.241 µM (active)
CCn1cc(C(=O)O)c(=O)c2cc(F)c(N3CCN(C)CC3)cc21 | inactive
COc1cc(N2CCN(C)CC2)ccc1Nc1nccc(-c2cn(C)c3cnccc23)n1 | 14.8 µM (active)
COC1CCC(N(C(=O)C2CCC(C)CC2)c2cc(C3=CCCCC3)sc2C(=O)O)CC1 (stereo not given) | inactive
CC1CCN(c2cc(N3CCN(C)CC3)ccc2NC(=O)c2cc(C#N)c[nH]2)CC1 | 20.9 µM (active)
C[C@]12C=CC(=O)C=C1CC[C@@H]1[C@@H]2C(=O)C[C@@]2(C)[C@H]1CC[C@]2(O)C(=O)CO | inactive
CNC(=O)Nc1ccc(-c2nc(N3CC4CCC(C3)O4)c3cnn(C4CCC5(CC4)OCCO5)c3n2)cc1 | 0.105 µM (active)
CS(=O)(=O)N1CCC(NC(=O)c2[nH]ncc2NC(=O)c2c(Cl)cccc2Cl)CC1 | 1.48 µM (active)
